This is an account of results in the supplement of paper PMC7156485.

SMILES strings stand for the structures.
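Further: TDF is a line of transformed human dermal fibroblasts of mesenchymal origin.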

The test system of this assay is HCC1569. The experiment in a line: H1.0 immunofluorescence intensity relative to DMSO (% of DMSO); higher = stronger H1.0 induction, active = 140 or more. The conditions noted are these: concentration: 10 µM; 24 h. The method in brief: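 Treatment: HCC1569 and TDF cells, 800 per well in 384-well plates with RPMI and 10% FBS, were given compounds at 10 µM for 24 h at 37 °C, in triplicate. Readout: after 3.7% formaldehyde fixation, cells were stained with a rabbit anti-H1.0 antibody, an AlexaFluor 647 secondary and DAPI. Reported values are H1.0 nuclear intensity or cell number as percent of the plate control, taken as the median of replicates, with positional smoothing for HCC1569.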
Turning to `O=C(Nc1ccc(Oc2ccnc3[nH]ccc23)c(F)c1)c1cccn(-c2ccc(F)cc2)c1=O`, the H1.0 immunofluorescence intensity is 111 (inactive).

As for `Nc1nnc(-c2cccc(Cl)c2Cl)c(N)n1` [Lamotrigine], the H1.0 immunofluorescence intensity was 101 (inactive).

For `Cn1cnc2c(NCc3ccccc3)nc(NCCO)nc21` [Olomoucine], the H1.0 immunofluorescence intensity is 94.1 (inactive).

Take `Cc1cnc(Nc2ccc(OCCN3CCCC3)cc2)nc1Nc1cccc(S(=O)(=O)NC(C)(C)C)c1`: the H1.0 immunofluorescence intensity was 189 (active).

On to `NC(CS(=O)O)C(=O)O` [L-Cysteinesulfinic Acid], for which the H1.0 immunofluorescence intensity was 92.3 (inactive).

Turning to `CC(C=Cc1cccc(Oc2ccc(F)cc2)c1)N(O)C(N)=O` (centres undefined), the H1.0 immunofluorescence intensity was 89.2 (inactive).

Take `CC=C1C2C=C(C)CC1(N)c1ccc(=O)[nH]c1C2` (single isomer, unassigned; (-)) [(-)-Huperazine]: the H1.0 immunofluorescence intensity was 84.1 (inactive).

`C=C(C)C1CC=C(C(=O)O)CC1` (single isomer, unassigned; (-)) [(-)-Perillic acid]: the H1.0 immunofluorescence intensity was 99.9 (inactive).

For `COc1ccccc1O` [Guaiacol], the H1.0 immunofluorescence intensity is 107 (inactive).

In the case of `O=C([O-])C=CC(O)c1ccc(Cl)cc1.[Na+]` (centres undefined), the H1.0 immunofluorescence intensity is 92.9 (inactive).

In the case of `Br.CN=c1nc(-c2ccccc2)n(-c2ccccc2)s1`, the H1.0 immunofluorescence intensity is 111 (inactive).

Turning to `CN(C)C(=O)COC(=O)Cc1ccc(OC(=O)c2ccc(N=C(N)N)cc2)cc1.CS(=O)(=O)O`, the H1.0 immunofluorescence intensity is 98.5 (inactive).

Consider `COc1ccc(CC[C@H]2CCC[C@@H](CCc3ccc(OC)cc3)N2C[C@@H](O)CO)cc1.Cl`, for which the H1.0 immunofluorescence intensity was 92.7 (inactive).

As for `CC(C)C(CO)Nc1nc(Nc2ccc(C(=O)O)c(Cl)c2)c2ncn(C(C)C)c2n1` (centres undefined) [Purvalanol B], the H1.0 immunofluorescence intensity is 98.7 (inactive).

On to `CCCCCCCCCCCCCCCC(=O)NCCO` [Palmitoylethanolamide], for which the H1.0 immunofluorescence intensity was 90.6 (inactive).

Regarding `Br.CN(C)CCCC1(c2ccc(F)cc2)OCc2cc(C#N)ccc21` (centres undefined) [Citalopram hydrobromide], the H1.0 immunofluorescence intensity is 92.5 (inactive).

As for `COc1cc(C2Oc3cc(C4Oc5cc(O)cc(O)c5C(=O)C4O)ccc3OC2CO)ccc1O` (centres undefined) [Silymarin], the H1.0 immunofluorescence intensity was 88.3 (inactive).

As for `CN=C(NC#N)NCCSCc1nc[nH]c1C` [Cimetidine], the H1.0 immunofluorescence intensity was 92.1 (inactive).

As to `CC(=O)NCCOC(=O)[C@H](Oc1cccc(C(F)(F)F)c1)c1ccc(Cl)cc1`, the H1.0 immunofluorescence intensity was 104 (inactive).

With `C=CCSC[C@H](N)C(=O)O` [(2R)-3-(allylsulfanyl)-2-aminopropanoic acid], the H1.0 immunofluorescence intensity is 90.1 (inactive).

In the case of `CCC=CCC=CCC=CCC=CCC=CCCC(=O)OC(COCCCCCCCCCCCCCCCC)COP(=O)([O-])OCC[N+](C)(C)C` (centres undefined), the H1.0 immunofluorescence intensity was 99.4 (inactive).

In the case of `CCN1CCCC1CNC(=O)c1cc(S(N)(=O)=O)ccc1OC` [(S)-(-)-Sulpiride], the H1.0 immunofluorescence intensity is 101 (inactive).

For `Oc1ccc(-c2c(-c3ccccc3)nn3c(C(F)(F)F)cc(C(F)(F)F)nc23)cc1`, the H1.0 immunofluorescence intensity was 143 (active).

Turning to `CCC1=C(C)CN(C(=O)NCCc2ccc(S(=O)(=O)NC(=O)NC3CCC(C)CC3)cc2)C1=O` (centres undefined) [Glimepiride], the H1.0 immunofluorescence intensity is 106 (inactive).

Regarding `C=C1CCC2OC2(C)CCC2C1CC2(C)C` (centres undefined) [Caryophylline], the H1.0 immunofluorescence intensity is 91.3 (inactive).

On to `NC(=S)NCCCC(N)C(=O)O` (centres undefined) [Thiocitrulline], for which the H1.0 immunofluorescence intensity was 95.7 (inactive).

Consider `CC(OC(=O)c1ccc(F)cc1F)C(=O)N(C)C1CCS(=O)(=O)C1` (centres undefined) [Cdk2/9 Inhibitor], for which the H1.0 immunofluorescence intensity was 139 (inactive).

As for `CC(=O)c1ccc(S(=O)(=O)NC(=O)NC2CCCCC2)cc1` [Acetohexamide], the H1.0 immunofluorescence intensity is 109 (inactive).

`COc1ccc(C(=O)/C(Cc2cc(OC)c(OC)c(OC)c2)=C(\C(=O)[O-])c2ccc3c(c2)OCO3)cc1.[Na+]`: the H1.0 immunofluorescence intensity was 103 (inactive).

As to `Cc1cccc(C)c1OCC(C)N.Cl` (centres undefined) [Mexiletene hydrochloride], the H1.0 immunofluorescence intensity is 94.3 (inactive).

Take `O=c1cc(N2CCOCC2)oc2c1ccc1ccccc12` [NU 7026 - 2-(4-Morpholinyl)-4H-naphthol[1,2-b]pyran-4-one]: the H1.0 immunofluorescence intensity was 105 (inactive).

Regarding `C=C(c1ccc(C(=O)O)cc1)c1cc2c(cc1C)C(C)(C)CCC2(C)C` [Bexarotene], the H1.0 immunofluorescence intensity is 111 (inactive).

Regarding `Nc1cc(=O)nc(N)[nH]1` [2,6-Diamino-4-pyrimidinone], the H1.0 immunofluorescence intensity is 97.1 (inactive).

With `CC(=O)C1(O)CCC2C3CCC4=CC(=O)CCC4(C)C3CCC21C` (centres undefined) [17- Hydroxyprogesterone], the H1.0 immunofluorescence intensity was 104 (inactive).
